# Data published in PubChem BioAssay (NCATS).
# Records with an inconclusive call do not appear. Values without a mark were called inactive. Calls come from the whole dose curve; as a rule, active = well fitted inhibition curve with a large enough effect; inconclusive = small, poorly fitted or top-dose-only effect; inactive = no such curve, though single readings can be large or run the other way.
# Biological target: Retinaldehyde dehydrogenase 3 (Homo sapiens) (UniProt P47895)
# Assay: qHTS for Inhibitors of the Aldehyde Dehydrogenase Family (ALDH1A3) Primary screen (AID 2061315);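 note: plate controls were DMSO vehicle for no effect and reference inhibitor for full effect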
# Conditions: ALDH inhibition qHTS; series mostly up to 56 µM; activity change, negative = inhibition: at the top concentration
row,SMILES,"activity change, negative = inhibition"
1,COc1cccc(C2=Nn3c(nnc3-c3ccc(OC)c(OC)c3)SC2)c1,-2.21%
2,O=C(Nc1nnc(-c2ccncc2)s1)Oc1ccc2ccccc2c1,-11%
3,Cc1ccnc(NC(=S)NCCNc2cccc(C(F)(F)F)c2)c1,36%
4,Cn1c2ccsc2c2ncn(Cc3ccc(F)cc3)c(=O)c21,-6.17%
5,Cc1nc(N2CCOCC2)c2nc(-c3ccccc3)n(CCCN(C)C)c2n1,-6.01%
6,CCCCC(OC(=O)CNC(=O)c1ccccc1)C(=O)Nc1cc(C(F)(F)F)ccc1Cl (stereo not given),12.5%
7,C[C@@H](N)C(=O)Nc1cccc(-c2nn3c(=O)cc(N4CCNCC4)nc3s2)c1,-6.81%
8,Cc1nc2ccccn2c1C(O)(c1ccccc1)c1ccccc1,7.66%
9,COc1cccc(-c2ccc3ncnc(NCc4cccc(F)c4)c3c2)c1,19.3%
10,CNc1nc(-c2ccc3c(N)n[nH]c3c2)cc(N2CC(C(=O)NC3CCCCC3)CCC2C)n1 (stereo not given),-8.47%
11,COc1cc(O)c(C(CC(=O)N2CCC(Cc3ccccc3)CC2)c2ccc(OC)c(OC)c2)c(OC)c1 (stereo not given),12.4% [at 114 µM]
12,CS(=O)(=O)c1ccc(C(=O)OCC(=O)N2CCC(Cc3ccccc3)CC2)cc1[N+](=O)[O-],-0.966%
13,COC(=O)c1ccccc1C(=O)Nc1nc(-c2ccccc2)cs1,-3.67%
14,Clc1ccccc1-c1nc(NCc2ccc(-c3cccnc3)cc2)c2ccccc2n1,-11.1%
15,Cc1ccc(S(=O)(=O)Nc2cc(C(=O)Nc3nc(-c4ccccc4)cs3)ccc2Cl)cc1,-4.82%
16,CCNc1cccc(S(=O)(=O)N2CCCN(S(=O)(=O)c3ccc4c(c3)OCCO4)CC2)c1,-9.12%
17,C=CCOc1cc(Cl)ccc1C(=O)NCCN(CC)CC,9.49%
18,O=C(Nc1ccc2ccccc2c1)Nc1nnc(C2CCCCC2)s1,-0.747%
19,Cc1nc(Nc2ccccc2)c2nc(-c3ccccc3)n(CCN3CCOCC3)c2n1,-3%
20,COc1cc(-c2nc(Nc3ccc(F)c(F)c3)c3ccccc3n2)ccn1,3.48%
21,Cc1noc(-c2ccc(-c3ccc(CC(=O)O)cc3)cc2)c1NC(=O)O[C@H](C)c1ccccc1Cl,83.9%
22,Cc1ccc(OCCn2c(CCNC(=O)c3cccc(C)c3)nc3ccccc32)cc1,9.72%
23,O=C(OCC#CCSc1nnc(-c2cccc3ccccc23)o1)C1CCCC1,12.3%
24,Cc1ccc(-c2cc(C(=O)Nc3ccccc3C)c3ccccc3n2)cc1C,3.61%
25,Cc1nc(NCc2ccccc2)c2nc(-c3ccccc3)n(CCCN3CCCCC3C)c2n1 (stereo not given),15.3%
26,O=c1c2ccccc2nc2sc(Nc3cccc(Br)c3)nn12,10.2%
27,CCN(CC)CCCn1c(-c2ccccc2)nc2c(NCc3ccccc3)nc(C)nc21,8.19%
28,O=S(=O)(Nc1nc(-c2ccccc2C(F)(F)F)nc2ccccc12)c1ccc(-c2ccnc(C(F)(F)F)c2)cc1,-6.06%
29,O=C1CCCC2=C1C(c1ccccc1C(F)(F)F)N=C(Nc1nc3ccccc3o1)N2 (stereo not given),-3.16%
30,O=C(c1ccccc1)N1CCN(c2nc(-c3cccs3)nc3ccccc23)CC1,8.59%
